# Measured values as given in PubChem BioAssay.
# The source made the active and inactive calls. The rule behind the calls is not given here.
# Test: Brca1-Bard1 BiLC signal decrease – luminescence, single concentration, counter-screen for Mdm2/MdmX interaction inhibitor project, confirmation (AID 504668)
# Settings: Brca1/Bard1 bimolecular luciferase complementation counterscreen, at 8 µM, stronger effect = higher value
row,SMILES,inhibition
1,CN1C2CCC1/C(=C\c1ccccc1F)C(=O)/C2=C/c1ccccc1F,35.1% (active)
2,CCOC(=O)/C(=C\c1cccc(O)c1)c1nc2sc(C)c(C)c2c(=O)[nH]1,27% (active)
3,Oc1ccc(N=Nc2ccccc2C(F)(F)F)c2cccnc12,23.3% (active)
4,O=C(Nc1ccc(N2CCCCC2)cc1)c1ccccn1,27.9% (active)
5,COc1ccc(C(NC(=O)c2cccnc2)c2cc(Cl)c3cccnc3c2O)cc1OC (centres undefined),26.3% (active)
6,COc1cccc(/C=N/NC(=O)c2cc(-c3cccn3C)n[nH]2)c1O,32.4% (active)
7,CCc1ccc2c(c1)C1(NN=C(c3cccc4ccccc34)S1)C(=O)N2 (centres undefined),30% (active)
8,CCOC(=O)c1c(-c2ccccc2)oc2ccc(OCC(O)CNCCN(C)C)cc12 (centres undefined),35.1% (active)
9,Cc1nc(SCC(=O)Nc2ccc(S(=O)(=O)N3CCOCC3)cc2)c2c(C)c(C)sc2n1,28.6% (active)
10,O=[N+]([O-])c1ccc2ncnc(Nc3ccc4c(c3)OCCO4)c2c1,29.6% (active)
11,COc1ccc(C)cc1NC(=O)c1ccccc1NS(=O)(=O)c1ccc(Cl)s1,32.4% (active)
12,CC(=O)NC(c1cccs1)c1cc(F)c2cccnc2c1O (centres undefined),30.4% (active)
13,O=C(/C=C/c1ccccc1)NC(NC(=S)Nc1cc(Cl)ccc1Cl)C(Cl)(Cl)Cl (centres undefined),31.2% (active)
14,COc1ccc([C@@H]2[C@@H]3C(=O)N(C(C)(C)C)C(=O)[C@@H]3[C@]3(CC(C)C)C(=O)N(c4ccc(C(F)(F)F)cc4)C(=O)N23)cc1,35% (active)
15,C(=N\Nc1nc2ccccc2[nH]1)/c1cccc2nccnc12,31.8% (active)
16,C#CCOCCOCCOCCNc1nc(N2CCN(C(=O)CCCCCCCCCCNC(=O)[C@H](CO)n3cc(CCCSC)nn3)CC2)nc(N2CCN(C(=O)CCCCCCCCCCNC(=O)[C@H](CCCCN)n3cc(C[C@@H](C)CC)nn3)CC2)n1,26.6% (active)
17,O=C(N/N=C/c1cc([N+](=O)[O-])ccc1N1CCNCC1)c1ccc([N+](=O)[O-])cc1,32.1% (active)
18,O=C(Nc1ccc(-c2nc3ccccc3[nH]2)cc1)c1ccc2c(c1)OCO2,28.7% (active)
19,Clc1ccc(Cn2ncc3c(NCc4ccco4)ncnc32)c(Cl)c1,31.2% (active)
20,O=C(CCCN1C(=O)/C(=C\c2ccccc2)SC1=S)Nc1ccc(O)cc1,33.2% (active)

row,SMILES,inhibition
1,O=S(=O)(CCSc1nc2ccccc2o1)c1nc2ccccc2s1,35.6% (active)
2,CC(=O)/C(C#N)=C1\NC(=O)C(Cc2cc(Cl)ccc2Cl)S1 (centres undefined),31.2% (active)
3,COc1cc(NC(=S)NC(=O)c2ccc(C(C)(C)C)cc2)ccc1NC(=O)c1cccs1,27.7% (active)
4,S=C(NNc1ccc2ccccc2c1)NC1CCCCC1,34.4% (active)
5,c1ccc(CNc2nc(-c3ccccn3)nc3ccccc23)cc1,23.3% (active)
6,Cc1ccc(NC(=O)c2cc3ccccc3oc2=O)cc1S(=O)(=O)N(C)C,25.9% (active)
7,CCN(CC)CCNC(=O)c1ccc(NC(=O)c2cn(-c3ccc(F)cc3)nc2-c2cccc(OC)c2)cc1,27.9% (active)
8,Cc1sc2ncnc(N3CCC(C(=O)Nc4ccccc4C(C)(C)C)CC3)c2c1C,27.8% (active)
9,Cc1cccc(NC(=O)[C@H](Cc2c[nH]c3ccccc23)NC(=O)[C@@H]2Cc3ccccc3CN2)c1,26.6% (active)
10,Cc1ccc2cccc(NS(=O)(=O)c3ccccc3)c2n1,23.1% (active)
11,COc1ccc(C(=O)O/N=C(\N)Cc2ccc(Cl)c(Cl)c2)cc1OC,26.9% (active)
12,O=C(NC(CSCc1ccccc1)C(=O)N/N=C/c1ccc(O)cc1O)c1ccc([N+](=O)[O-])cc1 (centres undefined),34.3% (active)
13,O=C(NCc1cccnc1)c1c(O)c2cccc3c2n(c1=O)CCC3,31.4% (active)
14,CC(C)CC[n+]1ccccc1/C=C/c1ccc(N(C)C)cc1,26.6% (active)
15,CC(C)(C)N1C(=O)[C@H]2[C@@H](c3ccc(Br)cc3)N3C(=O)N(c4ccc(Br)cc4)C(=O)[C@@]3(Cc3ccccc3)[C@H]2C1=O,35.6% (active)
16,Cc1ccc(C(c2cc(Cl)c3cccnc3c2O)N2CCN(C)CC2)cc1 (centres undefined),32.5% (active)
17,Nc1nonc1-n1nnc(C(=O)N/N=C/c2cc(Cl)ccc2O)c1CN1CCCCCC1,32.2% (active)
18,COc1ccc(/C=C2/SC(=S)N(CCCC(=O)N3CCN(C)CC3)C2=O)cc1,31.7% (active)
19,COC(=O)[C@@H]1C[C@]2(OC(=O)c3ccccc3)C=CC(=O)C[C@@H]2N1C(=O)OCc1ccccc1,34.4% (active)
